Test results published in PubChem BioAssay AID1159580 (chemical genetic matrix, 2015).
Where “and” joins values, the source holds several entries; their conditions need not be identical. Identical values can stand only once. The whole screen tested about 5,500 compounds, of which about 2,000 (36%) were called active. Roughly 18% stayed inconclusive and do not appear here. No stated cut-off is given here; in the data, active means normalized growth mostly below about 0.91 (no sharp cut-off); inconclusive means no clear call, values can overlap the other calls; inactive means mostly above about 0.92. The list shows a part of the results.

Experiment: chemical genetic growth profiling, strain panel (AID 1159580);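 further: tested at 20 µM; growth read once vehicle control cultures reached saturation at 30 °C; 1 = growth at the plate median or of vehicle wells; lower values mean less growth of the strain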
Conditions: S. cerevisiae deletion strains, growth OD

Measured: normalized growth

CC(=O)OC1CCC2(C)C(=CC=C3C2CCC2(C)C3CCC2C(C)/C=C/C(C)C(C)C)C1(C)C (configuration not stated)
inactive: locus YAL021C, strain ccr4, hits give low values 0.994 | locus YAL026C, strain drs2, hits give low values 1.02 | locus YAL030W, strain snc1, hits give low values 1.02 | locus YBL061C, strain skt5, hits give low values 1.02 | locus YBR009C, strain hhf1, hits give low values 1.01 | locus YBR021W, strain FUR4, hits give low values 1.02 | locus YBR023C, strain chs3, hits give low values 1.03 | locus YBR171W, strain sec66, hits give low values 1.04 | locus YBR229C, strain ROT2, hits give low values 1.01 | locus YBR231C, strain swc5, hits give low values 1.04 | locus YBR279W, strain paf1, hits give low values 1.02 | locus YCL011C, strain gbp2, hits give low values 1.03 | locus YCL016C, strain dcc1, hits give low values 1.01 | locus YCL029C, strain bik1, hits give low values 1.01 | locus YCL069W, strain vba3, hits give low values 1.02 | locus YCR088W, strain abp1, hits give low values 1.03 | locus YDL005C, strain med2, hits give low values 1.04 | locus YDL035C, strain GPR1, hits give low values 1.03 | locus YDL040C, strain nat1, hits give low values 1.02 | locus YDL074C, strain BRE1, hits give low values 1.06 | locus YDL101C, strain DUN1, hits give low values 1.02 | locus YDL185W, strain tfp1, hits give low values 0.993 | locus YDL192W, strain arf1, hits give low values 1 | locus YDR001C, strain nth1, hits give low values 1.03 | locus YDR069C, strain doa4, hits give low values 1.02 | locus YDR101C, strain arx1, hits give low values 0.974 | locus YDR137W, strain rgp1, hits give low values 1.03 | locus YDR159W, strain sac3, hits give low values 1.04 | locus YDR162C, strain NBP2, hits give low values 0.995 | locus YDR195W, strain ref2 1.05 | locus YDR297W, strain sur2, hits give low values 1.02 | locus YDR318W, strain mcm21, hits give low values 1 | locus YDR334W, strain swr1, hits give low values 1.03 | locus YDR335W, strain msn5, hits give low values 1.02 | locus YDR388W, hits give low values 1.02 | locus YDR392W, strain spt3, hits give low values 0.992 | locus YDR502C, strain sam2, hits give low values 0.989 | locus YEL003W, strain gim4, hits give low values 1.03 | locus YEL037C, strain rad23, hits give low values 1.02 | locus YEL061C, strain CIN8 (second series), hits give low values 1.04 | locus YEL061C, strain CIN8, hits give low values 1.01 | locus YER015W, strain faa2, hits give low values 1.03 | locus YER016W, strain bim1, hits give low values 1.02 | locus YER110C, hits give low values 1.01 | locus YER111C, strain swi4, hits give low values 1.02 | locus YER155C, strain BEM2 (second series), hits give low values 1.05 | locus YER155C, strain BEM2, hits give low values 0.998 | locus YER167W, strain BCK2, hits give low values 1.04 | locus YFR010W, strain ubp6, hits give low values 1.04 | locus YGL078C, strain dbp3, hits give low values 0.987 | locus YGL086W, strain mad1, hits give low values 0.994 | locus YGL167C, strain pmr1, hits give low values 1.02 | locus YGL173C, strain kem1, hits give low values 1.03 | locus YGL227W, strain vid30, hits give low values 1.03 | locus YGL240W, strain doc1, hits give low values 1 | locus YGL248W, strain PDE1, hits give low values 1.01 | locus YGL253W, strain hxk2, hits give low values 1.03 | locus YGR078C, strain PAC10, hits give low values 1.04 | locus YGR135W, strain pre9, hits give low values 0.996 | locus YGR252W, strain gcn5, hits give low values 1.03 | locus YHR013C, strain ard1, hits give low values 1.03 | locus YHR027C, strain rpn1, hits give low values 1.04 | locus YHR030C, strain SLT2, hits give low values 1.01 and 0.996 | locus YHR079C, strain IRE1 (second series), hits give low values 0.998 | locus YHR079C, strain IRE1, hits give low values 1.03 | locus YHR094C, strain hxt1, hits give low values 0.991 | locus YHR129C, strain ARP1, hits give low values 1.03 | locus YHR142W, strain chs7, hits give low values 1.05 | locus YHR200W, strain rpn10, hits give low values 0.986 | locus YIL066C, strain RNR3, hits give low values 1.03 | locus YIL073C, strain SPO22, hits give low values 1.03 | locus YIL125W, strain kgd1, hits give low values 1 | locus YIR030C, strain dcg1, hits give low values 1 | locus YJL092W, strain hpr5, hits give low values 1.03 | locus YJL095W, strain BCK1 (second series), hits give low values 1.02 | locus YJL095W, strain BCK1, hits give low values 1.03 and 0.996 | locus YJL115W, strain asf1, hits give low values 1.03 | locus YJL129C, strain trk1, hits give low values 1.05 | locus YJL134W, strain LCB3, hits give low values 1.01 | locus YJL154C, strain vps35, hits give low values 1.03 | locus YJL164C, strain tpk1, hits give low values 1.01 | locus YJL166W, strain qcr8, hits give low values 1.02 | locus YJL168C, strain set2, hits give low values 1 | locus YJL187C, strain SWE1 (second series), hits give low values 1.03 | locus YJL187C, strain SWE1, hits give low values 1.04 | locus YJR043C, strain POL32, hits give low values 1.03 | locus YJR066W, strain TOR1, hits give low values 0.936 | locus YKL009W, strain mrt4, hits give low values 1.01 | locus YKL068W, hits give low values 1.01 | locus YKL085W, strain MDH1 (second series), hits give low values 1 | locus YKL085W, strain MDH1, hits give low values 1 | locus YKL160W, strain elf1, hits give low values 0.997 | locus YKR001C, strain vps1, hits give low values 0.988 | locus YKR026C, strain gcn3, hits give low values 1.03 | locus YKR091W, strain srl3, hits give low values 1.03 | locus YLL001W, strain dnm1, hits give low values 1.01 | locus YLL026W, hits give low values 1.02 | locus YLL041C, strain sdh2, hits give low values 1.02 | locus YLR027C, strain aat2, hits give low values 1 | locus YLR039C, strain RIC1, hits give low values 1.04 | locus YLR058C, strain SHM2, hits give low values 1.01 | locus YLR102C, strain apc9, hits give low values 0.988 | locus YLR113W, strain HOG1, hits give low values 0.995 | locus YLR221C, strain rsa3, hits give low values 1.02 | locus YLR258W, strain gsy2, hits give low values 1 | locus YLR262C, strain YPT6 (second series), hits give low values 1.01 | locus YLR262C, strain YPT6, hits give low values 1.07 | locus YLR268W, strain sec22, hits give low values 0.998 | locus YLR320W, strain mms22, hits give low values 1.03 | locus YLR330W, strain CHS5, hits give low values 1.02 | locus YLR342W, strain FKS1 (second series), hits give low values 1.12 | locus YLR342W, strain FKS1, hits give low values 1.02 | locus YLR357W, strain rsc2, hits give low values 1.06 | locus YLR370C, strain arc18, hits give low values 1.06 | locus YLR371W, strain rom2, hits give low values 1.01 | locus YLR384C, strain iki3, hits give low values 1.03 | locus YLR418C, strain cdc73, hits give low values 1.02 | locus YML016C, strain PPZ1, hits give low values 1 | locus YML032C, strain rad52, hits give low values 1 | locus YML120C, strain ndi1, hits give low values 1.02 | locus YML124C, strain tub3, hits give low values 0.987 | locus YMR058W, strain fet3, hits give low values 1.05 | locus YMR078C, strain ctf18, hits give low values 0.998 | locus YMR125W, strain sto1, hits give low values 1.03 | locus YMR129W, hits give low values 1.03 | locus YMR205C, strain PFK2, hits give low values 1.02 | locus YMR223W, strain ubp8, hits give low values 1 | locus YMR231W, strain pep5, hits give low values 1.02 | locus YMR263W, strain SAP30, hits give low values 1.03 | locus YMR307W, strain GAS1, hits give low values 1 | locus YNL067W, strain RPL9B, hits give low values 1.04 | locus YNL071W, strain lat1, hits give low values 1.03 | locus YNL183C, strain NPR1, hits give low values 0.965 | locus YNL209W, strain ssb2, hits give low values 1.01 | locus YNL233W, strain BNI4, hits give low values 1.03 | locus YNL248C, strain rpa49, hits give low values 0.965 | locus YNL250W, strain rad50, hits give low values 0.99 | locus YNL271C, strain bni1, hits give low values 1 | locus YNL298W, strain CLA4, hits give low values 0.979 | locus YNL307C, strain MCK1, hits give low values 1.02 | locus YNL322C, strain KRE1 (second series), hits give low values 1.02 | locus YNL322C, strain KRE1, hits give low values 1.02 | locus YNR049C, strain mso1, hits give low values 1.02 | locus YNR052C, strain pop2, hits give low values 1.01 | locus YOL012C, strain htz1 1.7 | locus YOL147C, strain pex11, hits give low values 1 | locus YOR001W, strain rrp6, hits give low values 1.04 | locus YOR061W, strain CKA2, hits give low values 1 | locus YOR069W, strain VPS5, hits give low values 1.01 | locus YOR070C, strain gyp1, hits give low values 1.02 | locus YOR080W, strain dia2, hits give low values 1.02 | locus YOR083W, strain WHI5, hits give low values 0.998 | locus YOR106W, strain vam3, hits give low values 1.02 | locus YOR136W, strain idh2, hits give low values 0.987 | locus YOR144C, strain elg1, hits give low values 0.988 | locus YOR184W, strain ser1, hits give low values 0.983 | locus YOR231W, strain MKK1, hits give low values 1.04 | locus YOR265W, strain rbl2, hits give low values 1.01 | locus YOR270C, strain vph1, hits give low values 1.03 | locus YOR290C, strain snf2, hits give low values 0.993 | locus YOR316C, strain cot1, hits give low values 0.989 | locus YPL051W, strain arl3, hits give low values 1.02 | locus YPL055C, strain LGE1, hits give low values 1.07 | locus YPL078C, strain atp4, hits give low values 0.999 | locus YPL106C, strain sse1, hits give low values 1.05 | locus YPL240C, strain hsp82, hits give low values 1.03 | locus YPL256C, strain CLN2, hits give low values 1.04 | locus YPR119W, strain clb2, hits give low values 1 | locus YPR141C, strain kar3, hits give low values 0.982 | locus YPR163C, strain tif3, hits give low values 0.978 | locus YPR167C, strain met16, hits give low values 1.01 | strain wtn01, hits give low values 0.984
